# According to PubChem BioAssay (NCATS):
# Results filed as inconclusive are left out. A call without a number means that no potency is given here. Calls of active or inactive are those of the source. Calls come from the whole dose curve; as a rule, active = well fitted inhibition curve with a large enough effect; inconclusive = small, poorly fitted or top-dose-only effect; inactive = flat fitted curve, though single readings scatter.
# Columns and labels:
# [1] = P-glycoprotein substrates identified in KB-8-5-11 adenocarcinoma cell line, qHTS therapeutic library screen (AID 1346987); note: potency is the fitted concentration of half-maximal effect
# Outline: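 In this qHTS, P-gp-rich KB-8-5-11 cells received library compounds across a concentration range. Viability was quantified by luminescence after 72 h at 37 degree C.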
# [2] = molecular target: Glutathione peroxidase 1 (Homo sapiens) (UniProt P07203); assay: Primary qHTS Assay for Inhibitors of Recombinant Selenoprotein Glutathione Peroxidase 1 (GPX1) (AID 1845191)
# Outline: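 NADPH consumption tracked by fluorescence at 340/450 nm between t=0 and t=15 min, room temperature. Final mix: 10 nM GPX1, 100 nM glutathione reductase, 1 mM GSH, 0.5 mM NADPH, 0.5 mM cumene hydroperoxide, 0.01% BSA; 30 min compound–enzyme preincubation.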
# Note: nearly all actives have a fitted effect of over 65% in size.
# Sequence of Glutathione peroxidase 1 (Homo sapiens) (P07203 whole entry, looked up): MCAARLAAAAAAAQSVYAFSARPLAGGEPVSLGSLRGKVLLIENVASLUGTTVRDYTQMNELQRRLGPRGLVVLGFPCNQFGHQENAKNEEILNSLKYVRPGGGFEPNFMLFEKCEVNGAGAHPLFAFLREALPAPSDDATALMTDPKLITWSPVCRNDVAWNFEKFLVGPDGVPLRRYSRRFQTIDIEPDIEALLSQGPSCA
compound,measurement,setting,value
CCCCCCC(=O)O[C@H]1CC[C@H]2[C@@H]3CCc4cc(O)ccc4[C@H]3CC[C@]12C,Potency,[1],7.31 µM (active)
same,Potency,[2],inactive
